According to PubChem BioAssay (EPA / NIEHS):
Active and inactive are the calls of the source. The calls were made as follows: active = hit-call score of the fitted dose curve at least 0.9, where 1 is the maximum; inactive = score below 0.9.

read-out: Interferon-gamma inducible Protein 10 (IP10), CXCL10 (gene 3627); experiment: BSK_BE3C_IP10: BioMAP Diversity Plus: BE3C Assay for Interferon-gamma inducible Protein 10 (IP10) Biomarker Activity (AID 2283034); conditions: primary human bronchial epithelial cells; actives raise or lower the signal
Outline: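 Primary human bronchial epithelial cells, with IP-10 measured by ELISA 24 hours after chemical dosing. Bidirectional fit against DMSO; cytotoxicity checked by SRB total protein staining in parallel cultures.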

Row | Compound | outcome | AC50
1 | CCCCC(CC)COC(=O)CCCCC(=O)OCC(CC)CCCC (stereo not given) | inactive | –
2 | Nc1cccc2c(N)cccc12 | inactive | –
3 | CCCCC(CC)COC(=O)CCCCC(=O)OCc1ccccc1 (stereo not given) | inactive | –
4 | Oc1cc2ccccc2c2ccccc12 | – | 13 µM (active)
5 | CC(O)CO (stereo not given) | inactive | –
6 | CN1CCN(c2ccccc2/C=C2\SCCN(c3ccc(Cl)c(Cl)c3)C2=O)CC1 | – | 30.4 µM (active)
7 | O=c1c(-c2ccc(O)cc2)coc2cc(O)ccc12 | inactive | –
8 | Cc1oc(-c2ccccc2)nc1CCOc1ccc(C[C@H](Nc2ccccc2C(=O)c2ccccc2)C(=O)O)cc1 | – | 2.55 µM (active)
9 | CCC(=C(c1ccc(O)cc1)c1ccc(OCCN(C)C)cc1)c1ccccc1 | – | 8.38 µM (active)
10 | c1ccc2cc3c(ccc4ccccc43)cc2c1 | inactive | –
11 | O=[N+]([O-])c1ccc(O)cc1 | inactive | –
12 | O=C(O)c1ccccc1C(c1ccc(O)cc1)c1ccc(O)cc1 | – | 31.1 µM (active)
13 | CCCCCCCCCCCCc1ccccc1S(=O)(=O)O | – | 6.21 µM (active)
14 | NC(=O)N1C(=O)C(C(=O)c2cc(Cl)cs2)c2cc(F)c(Cl)cc21 (stereo not given) | – | 6.63 µM (active)
15 | CC1=C(/C=C/C(C)=C/C=C/C(C)=C/C(=O)O)C(C)(C)CCC1 | – | 20 µM (active)
16 | CC[C@H](c1ccc(O)cc1)[C@@H](CC)c1ccc(O)cc1 | – | 20.1 µM (active)
17 | CC(C)(C)CC(C)(C)c1ccc(O)c(-n2nc3ccccc3n2)c1 | inactive | –

Row | Compound | outcome | AC50
18 | CCCCCCCCOC(=O)CCCCCCCCC(=O)OCCCCCCCC | inactive | –
19 | CCc1nn(C2CCCCC2)c2cc(C3(C#N)CCC(C(=O)O)CC3)ccc12 (stereo not given) | – | 15.2 µM (active)
20 | CN1CCC[C@H]1c1cccnc1 | inactive | –
21 | CCCCCCCCCCCCN1CCCC1=O | – | 30.6 µM (active)
22 | C#C[C@]1(O)CC[C@H]2[C@@H]3CCC4=CC(=O)CC[C@@H]4[C@H]3CC[C@@]21C | inactive | –
23 | CC#C[C@]1(O)CC[C@H]2[C@@H]3CCC4=CC(=O)CCC4=C3[C@@H](c3ccc(N(C)C)cc3)C[C@@]21C | – | 36.7 µM (active)
24 | COc1ccc([N+](=O)[O-])cc1N | inactive | –
25 | CC(=O)NC1(c2cccc(F)c2)CCN(CC[C@@]2(c3ccc(Cl)c(Cl)c3)CN(c3ccccc3)C(=O)CO2)CC1 | – | 26 µM (active)
26 | OC1CCC(C2CCCCC2)CC1 (stereo not given) | inactive | –
27 | CC(C)(C)c1ccc(O)c(C(C)(C)C)c1 | – | 31.7 µM (active)
28 | CC[C@H](C)[C@@H](C(=O)O)n1sc2ccccc2c1=O | inactive | –
29 | OC1CCCCC1 | inactive | –
30 | O=C(O)Cc1cc(I)c(Oc2cc(I)c(O)c(I)c2)c(I)c1 | – | 2.73 µM (active)
31 | c1ccc2c(c1)Cc1ccccc1-2 | inactive | –
32 | C=C(C)C(=O)OCCC(F)(F)C(F)(F)C(F)(F)C(F)(F)C(F)(F)C(F)(F)F | inactive | –
33 | CCCOc1sc(C(=O)N2CCC(c3cc(CN)ccc3F)CC2)c(C)c1Br | – | 9.51 µM (active)

read-out: Monokine induced gamma interferon (MIG), CXCL9 (gene 4283); experiment: BSK_BE3C_MIG: BioMAP Diversity Plus: BE3C Assay for Monokine induced gamma interferon (MIG) Biomarker Activity (AID 2283035); conditions: primary human bronchial epithelial cells; actives raise or lower the signal;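 as to outcome: MIG protein measured by ELISA in BE3C cultures after 24 h of dosing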
Outline: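 MIG level was determined by ELISA after 24 h chemical treatment of primary human bronchial epithelial cells. Values were fitted bidirectionally with DMSO as the negative control and activity baseline.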

Row | Compound | outcome | AC50
34 | CCCCC(CC)COC(=O)CCCCC(=O)OCC(CC)CCCC (stereo not given) | inactive | –
35 | Nc1cccc2c(N)cccc12 | inactive | –
36 | CCCCC(CC)COC(=O)CCCCC(=O)OCc1ccccc1 (stereo not given) | inactive | –
37 | Oc1cc2ccccc2c2ccccc12 | – | 28.8 µM (active)
38 | CC(O)CO (stereo not given) | inactive | –
39 | O=c1c(-c2ccc(O)cc2)coc2cc(O)ccc12 | inactive | –
40 | Cc1oc(-c2ccccc2)nc1CCOc1ccc(C[C@H](Nc2ccccc2C(=O)c2ccccc2)C(=O)O)cc1 | – | 4.79 µM (active)
41 | CCC(=C(c1ccc(O)cc1)c1ccc(OCCN(C)C)cc1)c1ccccc1 | – | 9.95 µM (active)
42 | c1ccc2cc3c(ccc4ccccc43)cc2c1 | inactive | –
43 | O=[N+]([O-])c1ccc(O)cc1 | inactive | –
44 | O=C(O)c1ccccc1C(c1ccc(O)cc1)c1ccc(O)cc1 | inactive | –
45 | CCCCCCCCCCCCc1ccccc1S(=O)(=O)O | – | 30.1 µM (active)
46 | NC(=O)N1C(=O)C(C(=O)c2cc(Cl)cs2)c2cc(F)c(Cl)cc21 (stereo not given) | – | 9.59 µM (active)
47 | CC1=C(/C=C/C(C)=C/C=C/C(C)=C/C(=O)O)C(C)(C)CCC1 | inactive | –
48 | CC[C@H](c1ccc(O)cc1)[C@@H](CC)c1ccc(O)cc1 | – | 34.5 µM (active)
49 | CC(C)(C)CC(C)(C)c1ccc(O)c(-n2nc3ccccc3n2)c1 | inactive | –

Row | Compound | outcome | AC50
50 | CCCCCCCCOC(=O)CCCCCCCCC(=O)OCCCCCCCC | inactive | –
51 | CCc1nn(C2CCCCC2)c2cc(C3(C#N)CCC(C(=O)O)CC3)ccc12 (stereo not given) | – | 28 µM (active)
52 | CN1CCC[C@H]1c1cccnc1 | inactive | –
53 | CCCCCCCCCCCCN1CCCC1=O | – | 35.2 µM (active)
54 | C#C[C@]1(O)CC[C@H]2[C@@H]3CCC4=CC(=O)CC[C@@H]4[C@H]3CC[C@@]21C | inactive | –
55 | CC#C[C@]1(O)CC[C@H]2[C@@H]3CCC4=CC(=O)CCC4=C3[C@@H](c3ccc(N(C)C)cc3)C[C@@]21C | inactive | –
56 | COc1ccc([N+](=O)[O-])cc1N | inactive | –
57 | CC(=O)NC1(c2cccc(F)c2)CCN(CC[C@@]2(c3ccc(Cl)c(Cl)c3)CN(c3ccccc3)C(=O)CO2)CC1 | – | 26.9 µM (active)
58 | OC1CCC(C2CCCCC2)CC1 (stereo not given) | inactive | –
59 | CC(C)(C)c1ccc(O)c(C(C)(C)C)c1 | – | 36.1 µM (active)
60 | CC[C@H](C)[C@@H](C(=O)O)n1sc2ccccc2c1=O | inactive | –
61 | OC1CCCCC1 | inactive | –
62 | O=C(O)Cc1cc(I)c(Oc2cc(I)c(O)c(I)c2)c(I)c1 | – | 9.13 µM (active)
63 | c1ccc2c(c1)Cc1ccccc1-2 | inactive | –
64 | C=C(C)C(=O)OCCC(F)(F)C(F)(F)C(F)(F)C(F)(F)C(F)(F)C(F)(F)F | inactive | –
65 | CCCOc1sc(C(=O)N2CCC(c3cc(CN)ccc3F)CC2)c(C)c1Br | – | 10.2 µM (active)
